The campaign covered roughly 5,500 compounds. About 2,000 (36%) were called active. Another 18% or so got no clear call; they are omitted. Rule as the data show it: active = normalized growth mostly below about 0.91 (no sharp cut-off); inconclusive = no clear call, values can overlap the other calls; inactive = mostly above about 0.92. The list shows a part of the results.
Experiment: chemical genetic growth profiling, strain panel (AID 1159580);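 also: tested at 20 µM; growth read once vehicle control cultures reached saturation at 30 °C; 1 = growth at the plate median or of vehicle wells; lower values mean less growth of the strain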
Conditions: growth OD
[1] = S. cerevisiae deletion strains, locus YHR030C, strain SLT2, stronger effect = lower value
[2] = S. cerevisiae deletion strains, locus YJL187C, strain SWE1, stronger effect = lower value

Measured: normalized growth

COP(=S)(OC)Oc1ccc(Sc2ccc(OP(=S)(OC)OC)cc2)cc1
inactive: S. cerevisiae deletion strains, locus YAL021C, strain ccr4, stronger effect = lower value 1 | S. cerevisiae deletion strains, locus YAL026C, strain drs2, stronger effect = lower value 1 | S. cerevisiae deletion strains, locus YAL030W, strain snc1, stronger effect = lower value 0.999 | S. cerevisiae deletion strains, locus YBL061C, strain skt5, stronger effect = lower value 1.01 | S. cerevisiae deletion strains, locus YBR009C, strain hhf1, stronger effect = lower value 1.01 | S. cerevisiae deletion strains, locus YBR023C, strain chs3, stronger effect = lower value 1.01 | S. cerevisiae deletion strains, locus YBR171W, strain sec66, stronger effect = lower value 0.992 | S. cerevisiae deletion strains, locus YBR231C, strain swc5, stronger effect = lower value 1 | S. cerevisiae deletion strains, locus YBR279W, strain paf1, stronger effect = lower value 1.01 | S. cerevisiae deletion strains, locus YCL011C, strain gbp2, stronger effect = lower value 1 | S. cerevisiae deletion strains, locus YCL016C, strain dcc1, stronger effect = lower value 1.01 | S. cerevisiae deletion strains, locus YCL061C, strain MRC1, stronger effect = lower value 1.01 | S. cerevisiae deletion strains, locus YCL069W, strain vba3, stronger effect = lower value 1.01 | S. cerevisiae deletion strains, locus YCR088W, strain abp1, stronger effect = lower value 0.994 | S. cerevisiae deletion strains, locus YDL005C, strain med2, stronger effect = lower value 0.998 | S. cerevisiae deletion strains, locus YDL040C, strain nat1, stronger effect = lower value 1 | S. cerevisiae deletion strains, locus YDR001C, strain nth1, stronger effect = lower value 1.01 | S. cerevisiae deletion strains, locus YDR069C, strain doa4, stronger effect = lower value 1.02 | S. cerevisiae deletion strains, locus YDR137W, strain rgp1, stronger effect = lower value 1.02 | S. cerevisiae deletion strains, locus YDR159W, strain sac3, stronger effect = lower value 0.994 | S. cerevisiae deletion strains, locus YDR195W, strain ref2 0.976 | S. cerevisiae deletion strains, locus YDR297W, strain sur2, stronger effect = lower value 1 | S. cerevisiae deletion strains, locus YDR334W, strain swr1, stronger effect = lower value 1.01 | S. cerevisiae deletion strains, locus YDR335W, strain msn5, stronger effect = lower value 1.01 | S. cerevisiae deletion strains, locus YDR392W, strain spt3, stronger effect = lower value 0.993 | S. cerevisiae deletion strains, locus YEL003W, strain gim4, stronger effect = lower value 1.01 | S. cerevisiae deletion strains, locus YEL037C, strain rad23, stronger effect = lower value 1 | S. cerevisiae deletion strains, locus YEL061C, strain CIN8 (second series), stronger effect = lower value 1 | S. cerevisiae deletion strains, locus YER015W, strain faa2, stronger effect = lower value 1 | S. cerevisiae deletion strains, locus YER016W, strain bim1, stronger effect = lower value 1 | S. cerevisiae deletion strains, locus YER111C, strain swi4, stronger effect = lower value 1 | S. cerevisiae deletion strains, locus YER155C, strain BEM2 (second series), stronger effect = lower value 1 | S. cerevisiae deletion strains, locus YFR010W, strain ubp6, stronger effect = lower value 1.01 | S. cerevisiae deletion strains, locus YGL167C, strain pmr1, stronger effect = lower value 0.998 | S. cerevisiae deletion strains, locus YGL173C, strain kem1, stronger effect = lower value 1 | S. cerevisiae deletion strains, locus YGL227W, strain vid30, stronger effect = lower value 1 | S. cerevisiae deletion strains, locus YGL240W, strain doc1, stronger effect = lower value 0.999 | S. cerevisiae deletion strains, locus YGL253W, strain hxk2, stronger effect = lower value 1 | S. cerevisiae deletion strains, locus YHR013C, strain ard1, stronger effect = lower value 0.986 | S. cerevisiae deletion strains, locus YHR027C, strain rpn1, stronger effect = lower value 1.01 | [1] 0.973 | S. cerevisiae deletion strains, locus YHR079C, strain IRE1, stronger effect = lower value 1.01 | S. cerevisiae deletion strains, locus YHR142W, strain chs7, stronger effect = lower value 1.01 | S. cerevisiae deletion strains, locus YJL092W, strain hpr5, stronger effect = lower value 1 | S. cerevisiae deletion strains, locus YJL095W, strain BCK1 (second series), stronger effect = lower value 1 | S. cerevisiae deletion strains, locus YJL095W, strain BCK1, stronger effect = lower value 0.999 | S. cerevisiae deletion strains, locus YJL115W, strain asf1, stronger effect = lower value 1 | S. cerevisiae deletion strains, locus YJL129C, strain trk1, stronger effect = lower value 1.02 | S. cerevisiae deletion strains, locus YJL154C, strain vps35, stronger effect = lower value 1.01 | S. cerevisiae deletion strains, locus YJL164C, strain tpk1, stronger effect = lower value 1.02 | S. cerevisiae deletion strains, locus YJL166W, strain qcr8, stronger effect = lower value 1.01 | [2] 1.01 | S. cerevisiae deletion strains, locus YJR066W, strain TOR1, stronger effect = lower value 0.946 | S. cerevisiae deletion strains, locus YKL160W, strain elf1, stronger effect = lower value 1 | S. cerevisiae deletion strains, locus YKR026C, strain gcn3, stronger effect = lower value 1 | S. cerevisiae deletion strains, locus YKR091W, strain srl3, stronger effect = lower value 0.997 | S. cerevisiae deletion strains, locus YLL001W, strain dnm1, stronger effect = lower value 1 | S. cerevisiae deletion strains, locus YLL026W, stronger effect = lower value 0.995 | S. cerevisiae deletion strains, locus YLL041C, strain sdh2, stronger effect = lower value 1 | S. cerevisiae deletion strains, locus YLR027C, strain aat2, stronger effect = lower value 1 | S. cerevisiae deletion strains, locus YLR113W, strain HOG1, stronger effect = lower value 0.977 | S. cerevisiae deletion strains, locus YLR221C, strain rsa3, stronger effect = lower value 1 | S. cerevisiae deletion strains, locus YLR258W, strain gsy2, stronger effect = lower value 1 | S. cerevisiae deletion strains, locus YLR262C, strain YPT6 (second series), stronger effect = lower value 1.04 | S. cerevisiae deletion strains, locus YLR320W, strain mms22, stronger effect = lower value 0.993 | S. cerevisiae deletion strains, locus YLR342W, strain FKS1, stronger effect = lower value 1.01 | S. cerevisiae deletion strains, locus YLR357W, strain rsc2, stronger effect = lower value 1.01 | S. cerevisiae deletion strains, locus YLR370C, strain arc18, stronger effect = lower value 1.01 | S. cerevisiae deletion strains, locus YLR384C, strain iki3, stronger effect = lower value 1 | S. cerevisiae deletion strains, locus YML120C, strain ndi1, stronger effect = lower value 1.01 | S. cerevisiae deletion strains, locus YMR058W, strain fet3, stronger effect = lower value 1.04 | S. cerevisiae deletion strains, locus YMR125W, strain sto1, stronger effect = lower value 1 | S. cerevisiae deletion strains, locus YMR129W, stronger effect = lower value 1.01 | S. cerevisiae deletion strains, locus YMR205C, strain PFK2, stronger effect = lower value 0.992 | S. cerevisiae deletion strains, locus YMR231W, strain pep5, stronger effect = lower value 1 | S. cerevisiae deletion strains, locus YNL071W, strain lat1, stronger effect = lower value 1.01 | S. cerevisiae deletion strains, locus YNL183C, strain NPR1, stronger effect = lower value 0.945 | S. cerevisiae deletion strains, locus YNL209W, strain ssb2, stronger effect = lower value 1.01 | S. cerevisiae deletion strains, locus YNL248C, strain rpa49, stronger effect = lower value 1 | S. cerevisiae deletion strains, locus YNL322C, strain KRE1 (second series), stronger effect = lower value 1 | S. cerevisiae deletion strains, locus YNR049C, strain mso1, stronger effect = lower value 1.01 | S. cerevisiae deletion strains, locus YOR001W, strain rrp6, stronger effect = lower value 1 | S. cerevisiae deletion strains, locus YOR070C, strain gyp1, stronger effect = lower value 1.01 | S. cerevisiae deletion strains, locus YOR080W, strain dia2, stronger effect = lower value 1 | S. cerevisiae deletion strains, locus YOR083W, strain WHI5, stronger effect = lower value 1.01 | S. cerevisiae deletion strains, locus YOR106W, strain vam3, stronger effect = lower value 0.999 | S. cerevisiae deletion strains, locus YOR231W, strain MKK1, stronger effect = lower value 0.984 | S. cerevisiae deletion strains, locus YOR265W, strain rbl2, stronger effect = lower value 1.02 | S. cerevisiae deletion strains, locus YOR270C, strain vph1, stronger effect = lower value 1.03 | S. cerevisiae deletion strains, locus YOR290C, strain snf2, stronger effect = lower value 1 | S. cerevisiae deletion strains, locus YPL051W, strain arl3, stronger effect = lower value 1.01 | S. cerevisiae deletion strains, locus YPL078C, strain atp4, stronger effect = lower value 1.01 | S. cerevisiae deletion strains, locus YPL106C, strain sse1, stronger effect = lower value 1.03 | S. cerevisiae deletion strains, locus YPL240C, strain hsp82, stronger effect = lower value 1 | S. cerevisiae deletion strains, locus YPL256C, strain CLN2, stronger effect = lower value 1.03

O=[N+]([O-])c1ccc(C(O)C(O)CO)cc1 (configuration not stated)
inactive: S. cerevisiae deletion strains, locus YAL013W, strain DEP1, stronger effect = lower value 0.974 | S. cerevisiae deletion strains, locus YBR229C, strain ROT2, stronger effect = lower value 0.981 | S. cerevisiae deletion strains, locus YDL101C, strain DUN1, stronger effect = lower value 1.01 | S. cerevisiae deletion strains, locus YDR150W, strain NUM1, stronger effect = lower value 1 | S. cerevisiae deletion strains, locus YEL061C, strain CIN8, stronger effect = lower value 1 | S. cerevisiae deletion strains, locus YGR078C, strain PAC10, stronger effect = lower value 0.996 | [1] 1.07 | S. cerevisiae deletion strains, locus YHR087W, strain rtc3, stronger effect = lower value 0.958 | [2] 0.993 | S. cerevisiae deletion strains, locus YJR043C, strain POL32, stronger effect = lower value 0.987 | S. cerevisiae deletion strains, locus YJR075W, strain HOC1, stronger effect = lower value 0.988 | S. cerevisiae deletion strains, locus YLR039C, strain RIC1, stronger effect = lower value 0.974 | S. cerevisiae deletion strains, locus YLR058C, strain SHM2 (second series), stronger effect = lower value 0.988 | S. cerevisiae deletion strains, locus YLR085C, strain ARP6, stronger effect = lower value 0.986 | S. cerevisiae deletion strains, locus YLR262C, strain YPT6, stronger effect = lower value 0.963 | S. cerevisiae deletion strains, locus YML094W, strain GIM5, stronger effect = lower value 0.99 | S. cerevisiae deletion strains, locus YMR219W, strain ESC1, stronger effect = lower value 0.994 | S. cerevisiae deletion strains, locus YMR263W, strain SAP30, stronger effect = lower value 1 | S. cerevisiae deletion strains, locus YMR307W, strain GAS1, stronger effect = lower value 0.959 | S. cerevisiae deletion strains, locus YNL153C, strain GIM3, stronger effect = lower value 0.987 | S. cerevisiae deletion strains, locus YNL298W, strain CLA4 (second series), stronger effect = lower value 0.961 | S. cerevisiae deletion strains, locus YNL322C, strain KRE1, stronger effect = lower value 0.996 | S. cerevisiae deletion strains, locus YNR030W, strain Alg12, stronger effect = lower value 0.983 | S. cerevisiae deletion strains, locus YPL055C, strain LGE1, stronger effect = lower value 0.971 | S. cerevisiae deletion strains, locus YPL241C, strain CIN2, stronger effect = lower value 1 | S. cerevisiae deletion strains, locus YPR135W, strain CTF4, stronger effect = lower value 1.02 | S. cerevisiae strains, strain wild type, stronger effect = lower value 0.979
